Screening results from PubChem BioAssay.
Shown is part of a subset that was picked to be rich in hits.
BLM inh – inhibitors of human Bloom syndrome helicase BLM; 350,000 tested, 0.2% active; AID 2528; Potency, µM (top dose mostly 56.1 µM), inactives show at the highest dose activity change, negative = inhibition, usual class: inhibitors; recombinant BLM DNA unwinding, fluorescence dequenching; P54132;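 further: plate controls were vehicle for no effect and no enzyme for full effect; nearly all actives have a fitted effect of over 35% in size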
APE1 inh-1 – blocks human APE1 abasic DNA cleavage. P27695. recombinant APE1, TAMRA/BHQ-2 abasic DNA cleavage fluorescence. Potency, µM (doses to about 65.8 µM), for inactives: top-dose activity change, negative = inhibition, hits mostly inhibitors. 350,000 tested, 0.35% active;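 further: plate controls were vehicle for no effect and reference inhibitor for full effect; nearly all actives have a fitted effect of over 55% in size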
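Enzyme (0.75 nM final) and test compound are incubated 15 min at room temperature before adding 50 nM quenched THF abasic-site duplex. Cleavage dequenches TAMRA, followed at 525/598 nm over three reads one minute apart.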
KDM4E inh – blocks human JMJD2E demethylase activity; B2RXH2; JMJD2E catalytic domain, FDH-coupled NADH fluorescence (FDH is formaldehyde dehydrogenase); Potency, µM (doses to about 57.1 µM), for inactives: top-dose activity change, negative = inhibition, usual class: inhibitors; 230,000 tested, 1.6% active; AID 2147; active means well fitted inhibition curve with a large enough effect, not every such curve was filed as active; inconclusive means small, poorly fitted or top-dose-only effect, or another doubt; inactive means no such curve, though single readings can be large or run the other way;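 further: 0% = wells with enzyme and -100% = buffer wells without enzyme; nearly all actives have a fitted effect of over 50% in size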
PKM2 activator – increases activity of human pyruvate kinase M2; Potency, µM (titrated, usually from 57.5 µM), inactives show top-dose activation, actives largely listed as activators; 260,000 tested, 0.34% active; purified PKM2, Kinase-Glo ATP luminescence, activation; response scale: 0% is enzyme alone, no compound; further: nearly all actives have a fitted effect of over 55% in size
Target sequence (P14618 whole entry, looked up): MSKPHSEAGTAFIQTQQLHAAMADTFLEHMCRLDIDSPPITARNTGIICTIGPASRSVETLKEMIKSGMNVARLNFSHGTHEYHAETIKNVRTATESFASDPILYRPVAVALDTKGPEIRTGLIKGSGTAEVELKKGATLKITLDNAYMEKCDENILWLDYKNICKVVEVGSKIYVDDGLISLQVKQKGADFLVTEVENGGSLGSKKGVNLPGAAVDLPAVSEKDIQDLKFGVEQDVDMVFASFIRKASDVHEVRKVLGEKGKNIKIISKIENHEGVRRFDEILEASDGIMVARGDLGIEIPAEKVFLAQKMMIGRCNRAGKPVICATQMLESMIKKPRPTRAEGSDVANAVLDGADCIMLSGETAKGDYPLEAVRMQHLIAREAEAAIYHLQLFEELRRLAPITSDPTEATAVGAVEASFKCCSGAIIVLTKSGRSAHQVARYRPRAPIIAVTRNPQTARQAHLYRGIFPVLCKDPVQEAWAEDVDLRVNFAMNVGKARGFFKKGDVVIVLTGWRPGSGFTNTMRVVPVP
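Purified hPK-M2 (>95% pure) converted ADP (0.1 mM final) to ATP with 0.5 mM PEP in 50 mM imidazole pH7.2, KCl, MgCl2, Tween 20, BSA; 1 h at room temperature. ATP detected by Kinase-Glo luminescence.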
RECQ1 helicase – blocks DNA unwinding by human RECQ1 | P46063 | 240,000 tested, 0.54% active | Potency, µM (titrated, usually from 57.3 µM), for the others: at the top dose activity, negative = inhibition, hits mostly inhibitors | RECQ1 DNA unwinding, red fluorescence kinetic read | AID 2549;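 further: plate controls were vehicle for no effect and no enzyme for full effect; nearly all actives have a fitted effect of over 30% in size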
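RECQ1T1 50 nM; forked duplex (20 bp + 30-nt ss tails) 200 nM, ATP 2 mM final; pH 8.0, 2 mM MgCl2, 2.5 ug/ml poly(dI-dC); 15 min compound preincubation; discontinuous kinetic read over 2 h at RT.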
APE1 dye cs – displaces fluorescent dye from DNA, flagging APE1 artifacts; shares compounds with APE1 inh-1; 480 tested, 7% active; Potency, µM (top dose mostly 28.5 µM), inactives show at the top dose activity change, negative = inhibition, hits mostly inhibitors; DNA fluorescent dye displacement counterscreen, fluorescence;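 further: loss of thiazole orange fluorescence as the dye is displaced from duplex DNA; 0% = ThO with dsDNA and no compound and -100% = ThO without dsDNA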
Endo IV inh – blocks E. coli endonuclease IV DNA cleavage; shares compounds with APE1 inh-1; Potency, µM (series often up to 27.1 µM), inactives show at the highest dose activity change, negative = inhibition, hits mostly inhibitors; E. coli Endo IV, fluorogenic AP-site DNA cleavage; AID 2565; 560 tested, 4% active;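 further: plate controls were uninhibited enzyme wells for no effect and no enzyme buffer wells for full effect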
APE1 inh-2 – confirmation of inhibitors of human APE1 endonuclease | 750 tested, 44% active | purified APE1, fluorogenic abasic-site DNA cleavage | Potency, µM (highest dose often 57.1 µM), for inactives: at the top dose activity change, negative = inhibition, actives largely listed as inhibitors | shares compounds with APE1 inh-1; further: nearly all actives have a fitted effect of over 30% in size
APE1 FP – compounds that displace a DNA probe from human APE1. AID 2573. Potency, µM (doses to about 28.5 µM), inactives show at the top dose activity, negative = inhibition, hits mostly inhibitors. APE1 binding to TAMRA-labelled double-stranded DNA, fluorescence polarization displacement. 480 tested, 7% active. shares compounds with APE1 inh-1
* hit, by the source's call; i = inactive; ? = inconclusive; nt = not tested or not shown; [ ] = dose if it differs, or a comment. Unless noted, the call rests on the fitted dose curve; in most records, active means well fitted curve in the direction sought with a large enough effect; inconclusive means small, poorly fitted or top-dose-only effect, or another doubt; inactive means no such curve, though single readings can be large; an effect the other way counts as inactive or inconclusive. Unless noted, on the % scale 0 is the no-effect control and ±100 the full control effect; potency means the concentration at half of the fitted maximal effect.

SMILES	BLM inh	APE1 inh-1	KDM4E inh	PKM2 activator	RECQ1 helicase	APE1 dye cs	Endo IV inh	APE1 inh-2	APE1 FP
Cc1cc(O)c(C)c2sc(N)nc12	0%	0%	nt	nt	-7%	nt	nt	nt	nt
Cc1cc(C(=O)N/N=C/c2ccc(O)c(O)c2O)c(C)n1-c1ccccc1	-7%	4.5µM*	2%	28µM*	-1%	-10%	30%	?	-87%
O=C(O)C1Cc2ccccc2CN1C(=O)COc1ccc(Br)cc1 (stereo not drawn)	-6%	-12%	-6%	3%	-3%	nt	nt	-15%	nt
Cc1ccc2c(c1)C1C=CCC1C(C(=O)O)N2 (stereo not drawn)	14µM*	16µM*	?	14%	8.9µM*	?	0%	14µM*	-26%
COc1cc(C[C@@H](C)[C@@H](C)Cc2ccc(O)c(OC)c2)ccc1O	nt	-16%	nt	nt	nt	nt	nt	nt	nt
C/C(=N\NC(=O)c1ccc2nc[nH]c2c1)c1ccc([N+](=O)[O-])cc1	5%	3%	39%	24%	-5%	nt	nt	-22%	nt
Cc1ccc2nc(/C(C#N)=C/c3cccc(Br)c3)[nH]c2c1	-18%	nt	nt	nt	nt	nt	nt	nt	nt
COc1ccnc(Oc2ccccc2)c1C(N)=O	-2%	-64%	2%	1%	i	-10%	4%	-11%[24.4 µM]	?
N#Cc1nc(Nc2ccccc2)nc(NC2CCCCC2)n1	-15%	35µM*	nt	nt	-9%	-6%[57.1 µM]	17%[57.1 µM]	-2%	?
Cc1ccc(NC(=O)CN2C(=O)S/C(=C\c3ccc(-c4cccc(C(=O)O)c4C)o3)C2=O)cc1	1%	?	?	26%	?	nt	nt	40µM*	nt
O=c1cc(-c2ccc(O)c(O)c2)oc2cc(O)c(C3OC(CO)C(O)C(O)C3O)c(O)c12 (stereo not drawn)	-1%	7.9µM*	14µM*	9%	-11%	?	45%	3.2µM*	5%
CC(=O)OCC1OC(C#Cc2ccc(F)cc2F)C=CC1OC(C)=O (stereo not drawn)	-3%[12.4 µM]	-1%[12.4 µM]	nt	nt	-2%[11.5 µM]	nt	nt	nt	nt
CCOCCOCC	nt	0%	nt	nt	1%	nt	nt	nt	nt
COc1ccc(CNC(=O)Nc2cc(C)cc(C)c2)cc1	-5%	-45%	10%	-4%	1%	-1%	5%	-5%[24.4 µM]	3%
CC(C)NC[C@@H](O)COc1cccc2ccccc12	26%	12%	-4%	nt	2%	nt	-5%[57.1 µM]	-15%	nt
COc1ccc(N2CCN(S(=O)(=O)c3ccc(OC)cc3)CC2)cc1	0%	8%	3%	11%	-1%	nt	nt	nt	nt
COc1ccc(NC(=O)c2cc3c(-c4ccc(OC)c(OC)c4)nn(C)c3s2)cc1OC	?	?	?	-16%	18%	9%	11µM*	13µM*	-4%
O=C(Nc1ccc2oc(-c3ccncc3)nc2c1)c1ccc(F)cc1	-18%	5%	?	-8%	-5%	nt	nt	?	nt
